Values joined by “and” are separate entries in the source; they are usually repeats but may differ in a detail not shown here. Equal entries are not always repeated. Where two headings read alike, the source gives them in different places.
What was measured:
[1] = tested on: MKK7; conditions: concentration: 1 μM, replicates: in singlicate, n = 1
[2] = tested on: MKNK1; conditions: concentration: 1 μM, replicates: in singlicate; n = 1
[3] = tested on: MKNK2; conditions: concentration: 1 μM, replicates: in singlicate, n = 1
[4] = tested on: T1, MLCK; conditions: concentration: 1 μM, replicates: in singlicate; n = 1
T1 construct: gene MYLK3

[5] = tested on: T2, MLK1; conditions: concentration: 1 μM, replicates: in singlicate; n = 1
T2 construct: gene MAP3K9

[6] = tested on: MLK2; conditions: concentration: 1 μM, replicates: in singlicate, n = 1
[7] = tested on: MLK3; conditions: concentration: 1 μM, replicates: in singlicate; n = 1
[8] = tested on: MRCKA; conditions: concentration: 1 μM, replicates: in singlicate, n = 1
[9] = tested on: T3, MRCKB; conditions: concentration: 1 μM, replicates: in singlicate, n = 1
T3 construct: gene CDC42BPB

[10] = tested on: MST1R; conditions: concentration: 1 μM, replicates: in singlicate, n = 1
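Also: KINOMEscan kinase panel screen.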

Compound	%Inh [1] [%]	%Inh [2] [%]	%Inh [3] [%]	%Inh [4] [%]	%Inh [5] [%]	%Inh [6] [%]	%Inh [7] [%]	%Inh [8] [%]	%Inh [9] [%]	%Inh [10] [%]	%Inh ([1]; 1 µM)	%Inh ([3]; 1 µM)	%Inh ([6]; 1 µM)	%Inh ([8]; 1 µM)	%Inh ([9]; 1 µM)	%Inh ([10]; 1 µM)
CNc1ncnc2[nH]ncc12 [SKF-18355]	0	0	0	1	1	0	2	0	0	0	–	–	–	–	–	–
O=C(Nc1n[nH]c2cc(-c3cccc(F)c3)ccc12)C1CC1 [SB-735464]	19	0	29	35	0	0	4	4	0	15	–	–	–	–	–	–
CCc1ccnc(/C=C/c2n[nH]c3cc(Sc4ccccc4C(=O)NC)ccc23)c1	0	0	0	1	9	4	20	0	1	16	–	–	–	–	–	–
O=c1cc(N2CCOCC2)nc2n(Cc3cccc4ccccc34)ccn12 [GSK2333389]	0	0	3	0	0	2	0	0	0	12	–	–	–	–	–	–
O=C(NCCCN1CCOCC1)c1cccc(Nc2nccc(Nc3ccc(Oc4ccccc4)cc3)n2)c1 [GW663929]	0	0	29	0	0	0	18	4	0	37	–	–	–	–	–	–
CN1c2ccc(NCc3ccc(F)cc3)cc2-c2c(cnn2C)S1(=O)=O	0	0	0	0	15	22	0	0	0	0	–	–	–	–	–	–
Cc1nnc(-c2ccc3occ(-c4ccc(C(C)O)cc4)c3c2)o1 (stereo not drawn)	0	16	0	14	6	14	0	10	0	15	–	–	–	–	–	–
COc1ccc(COc2cc(-n3cnc4ccccc43)sc2C(N)=O)cc1 [GSK1024304]	0	13	1	0	0	0	4	0	0	25	–	–	–	–	–	–
C[C@@H](Oc1cc(-n2cnc3ccc(NC(=O)NC(C)(C)C)cc32)sc1C(N)=O)c1ccccc1Cl [GSK346294]	0	0	0	0	0	27	37	12	5	29	–	–	–	–	–	–
CN(C1=C(c2ccccc2)C(=O)NC1=O)c1ccccc1 [SB-334860]	47	5	8	0	0	0	19	18	0	12	–	–	–	–	–	–
Cn1ccc2ncnc(Oc3ccc(NC(=O)Nc4ccncc4)c(Cl)c3)c21	0	0	0	0	0	5	0	0	0	17	–	–	–	–	–	–
Fc1ccc(-c2ncn(CCCN3CCOCC3)c2-c2cccnc2)cc1 [SB-211743]	8	0	0	0	0	39	17	0	19	0	–	–	–	–	–	–
CC(C)Oc1ccc2c(-c3ccnc(Nc4ccc(N5CCN(C)CC5)cc4)n3)cnn2n1 [GW696155]	0	37	84	42	0	0	0	35	0	0	–	–	–	–	–	–
c1ccc(-c2cc(-c3c[nH]nc3-c3ccccn3)ccn2)cc1 [GW576604]	0	5	0	9	6	0	0	4	0	34	–	–	–	–	–	–
NS(=O)(=O)c1cccc(-c2ccc3nccc(-c4cccc(S(N)(=O)=O)c4)c3c2)c1 [GW867253]	0	0	0	0	0	41	0	3	7	0	–	–	–	–	–	–
Cc1ccc(NC(=O)c2ccnc(N3CCN(C)CC3)c2)cc1-c1ccc(C(=O)NCC2CC2)cc1 [GW775604]	0	2	0	16	0	21	0	0	0	0	–	–	–	–	–	–
CN(C(=O)c1ccc(-c2cc(-c3c[nH]nc3-c3ccccn3)ccn2)cc1)C1CCOCC1 [GW810083]	0	0	37	0	0	0	0	4	10	0	–	–	–	–	–	–

Compound	%Inh [1] [%]	%Inh [2] [%]	%Inh [3] [%]	%Inh [4] [%]	%Inh [5] [%]	%Inh [6] [%]	%Inh [7] [%]	%Inh [8] [%]	%Inh [9] [%]	%Inh [10] [%]	%Inh ([1]; 1 µM)	%Inh ([3]; 1 µM)	%Inh ([6]; 1 µM)	%Inh ([8]; 1 µM)	%Inh ([9]; 1 µM)	%Inh ([10]; 1 µM)
NCC(NC(=O)c1cc(-c2cn[nH]c2)c(-c2ccnc3[nH]ccc23)s1)c1ccccc1.O=C(O)C(F)(F)F.O=C(O)C(F)(F)F (stereo not drawn) [GSK1325775]	0	63	94.2	96.3	0	0	0	80	98.6	5	–	–	–	–	–	–
N#Cc1ccc(-c2cc(-c3c[nH]nc3-c3ccccn3)ccn2)cc1 [GW693028]	0	7	14	0	0	6	0	0	0	26	–	–	–	–	–	–
COc1ccc(Nc2nccc(N3CCC(NC(=O)Nc4cccc(C(C)=O)c4)C3)n2)cc1 (stereo not drawn) [GSK1379731]	0	0	4	5	0	0	0	0	0	17	–	–	–	–	–	–
O=c1cc(N2CCOCC2)nc2n(Cc3cccc(F)c3)ccn12 [GSK2297430]	0	0	10	0	2	0	28	0	0	8	–	–	–	–	–	–
Cl.Cl.Cl.Fc1ccc(-c2ncn(C3CCNCC3)c2-c2ccnc(Nc3ccccc3)n2)cc1 [SB-238039]	–	0	–	0	0	–	0	–	–	–	23% and 0%	0% and 29%	40% and 6%	90.3% and 71%	75% and 92.8%	0% and 40%
NS(=O)(=O)c1cccc(-c2ccc3ncc(N4CCOCC4)nc3c2)c1 [GSK1535721]	16	0	0	2	0	27	1	0	2	26	–	–	–	–	–	–
c1ccc(-c2n[nH]cc2-c2ccnc3ccccc23)nc1 [GW271431]	0	6	7	10	0	0	22	28	13	32	–	–	–	–	–	–
CCCCCc1nc2c(N)ncnc2n1CCCCC [SKF-97255]	0	6	0	0	0	50	0	0	0	0	–	–	–	–	–	–
Nc1nccc(-c2c(-c3ccc(F)cc3)ncn2C2CCN(CC(F)(F)F)CC2)n1 [SB-236560]	30	34	35	0	0	0	2	0	14	17	–	–	–	–	–	–
Cc1nnc(-c2ccc(C)c(-c3ccc(C(=O)Nc4ccc(NS(C)(=O)=O)cc4)cc3)c2)o1 [GW702865]	0	0	0	12	5	0	7	0	0	13	–	–	–	–	–	–
O=C(c1ccc(-c2cc(-c3c[nH]nc3-c3ccccn3)ccn2)cc1)N1CCOCC1 [GW812171]	24	0	0	0	0	34	0	1	12	0	–	–	–	–	–	–
O=C(NCCNc1ccnc(Nc2ccc(F)cc2)n1)Nc1ccccc1F [GSK1379880]	0	0	5	0	0	0	0	21	3	50	–	–	–	–	–	–
COc1cc2ncn(-c3cc(OCc4sccc4Cl)c(C(N)=O)s3)c2cc1OC [GSK448459]	0	0	0	10	0	0	0	4	0	38	–	–	–	–	–	–
COc1ccc(Nc2nccc(N3CCC(NC(=O)Nc4cc(C)ccc4C)C3)n2)cc1 (stereo not drawn) [GSK1379741]	28	0	5	11	0	0	0	24	0	55	–	–	–	–	–	–
Cl.Nc1ncnc2occ(-c3ccc(NC(=O)Nc4cc(C(F)(F)F)ccc4F)cc3)c12 [SB-707548]	22	56	98	44	40	65	65	11	0	28	–	–	–	–	–	–
CC(C)(C)n1cnc2c(N)ncnc21 [SKF-97359]	21	54	0	0	0	0	0	0	0	0	–	–	–	–	–	–
